# Measurements as given in the supplement of paper PMC9262897, “Low-cost anti-mycobacterial drug discovery using engineered E. coli” (Nature Communications, 2022).
# Structures can show the parent of a compound that is named as a salt. ± gives the standard deviation of the averaged measurements.
# What was measured:
# Test in all cases: growth (OD600 after 10 h); higher = more growth (less inhibition)
# [1] = test system: E. coli TESEC Alr+ wild-type control; settings: compound 0.1 mM; raw OD600 reference: median of DMSO wells 0.241, cell-free background 0.041
# Description: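 TESEC Mtb Alr E. coli, or the Alr+ wild-type control, in 384-well plates with Prestwick library compounds at 0.1 mM and 1% DMSO, across arabinose induction levels of 1E3 to 1E7 nM. Growth is read as OD600 after 10 h at 37 °C in triplicate biological replicates.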
# E. coli TESEC Mtb Asd = settings: compound 0.1 mM
# Description: (§1)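 TESEC E. coli strains in which the native enzyme is deleted and replaced by arabinose-inducible Mtb Asd, DapB, CysH or TrpD, each grown in its selective medium. Strains were screened against the Prestwick library at 0.1 mM and 1% DMSO in 384-well format at low and high arabinose induction. Growth is read as OD600 after 10 h in triplicate.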
# E. coli TESEC Mtb DapB = settings: compound 0.1 mM
# Description: as §1
# [2] = test system: E. coli TESEC Alr+ wild-type control; settings: compound 0.1 mM; raw OD600 reference: median of DMSO wells 0.49, cell-free background 0.052
# Description: (§2)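 TESEC Mtb Alr E. coli (ΔaraC ΔtolC ΔentC Δalr ΔdadX, arabinose-inducible Mtb Alr) or the Alr+ wild-type control strain, grown in defined M9-fructose medium without D-alanine in 96-well plates with Prestwick library compounds at 0.1 mM and 1% DMSO. Low Alr induction is 0.1 µM arabinose and high induction is 10 mM arabinose.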
# E. coli TESEC Mtb Alr = settings: compound 0.1 mM
# Description: as §2
# [3] = arabinose induction (level): High, raw OD600 reference: median of DMSO wells 0.331, cell-free background 0.041
# [4] = arabinose induction (level): Low, raw OD600 reference: median of DMSO wells 0.417, cell-free background 0.041
# [5] = arabinose induction (level): High, raw OD600 reference: median of DMSO wells […], cell-free background 0.041
# [6] = arabinose induction (level): Low, raw OD600 reference: median of DMSO wells 0.227, cell-free background 0.041
# [7] = arabinose 100 nM, raw OD600 reference: median of DMSO wells 0.413, cell-free background 0.052
# [8] = arabinose 10000000 nM, raw OD600 reference: median of DMSO wells […], cell-free background 0.052
Structure (SMILES),growth [1],growth (E. coli TESEC Mtb Asd; [3]),growth (E. coli TESEC Mtb Asd; [4]),growth (E. coli TESEC Mtb DapB; [5]),growth (E. coli TESEC Mtb DapB; [6]),growth [2],growth (E. coli TESEC Mtb Alr; [7]),growth (E. coli TESEC Mtb Alr; [8])
CCN1C(=O)NC(c2ccccc2)C1=O (stereo not given) [Ethotoin],0.244 ± 0.0096,0.434 ± 0.031,0.446 ± 0.014,0.217 ± 0.01,0.243 ± 0.051,0.448 ± 0.012,0.4121 ± 0.0041,0.353 ± 0.017
CC(=O)Oc1ccccc1C(=O)O [Acetylsalicylic acid],0.242 ± 0.003,0.264 ± 0.051,0.314 ± 0.022,0.198 ± 0.016,0.237 ± 0.054,0.504 ± 0.027,0.413 ± 0.011,0.334 ± 0.012
CC(C)Cc1ccc([C@H](C)C(=O)O)cc1 [S-(+)-ibuprofen],0.236 ± 0.012,0.262 ± 0.015,0.311 ± 0.0056,0.196 ± 0.014,0.18 ± 0.016,0.615 ± 0.082,0.402 ± 0.012,0.329 ± 0.004
c1cnc(N2CCN(Cc3ccc4c(c3)OCO4)CC2)nc1 [Piribedil hydrochloride],0.2234 ± 0.0017,0.218 ± 0.013,0.399 ± 0.027,0.178 ± 0.01,0.202 ± 0.013,0.512 ± 0.077,0.398 ± 0.014,0.366 ± 0.01
CN1CCC(OC(c2ccccc2)c2ccccc2)CC1 [Diphenylpyraline hydrochloride],0.221 ± 0.013,0.237 ± 0.035,0.461 ± 0.077,0.211 ± 0.013,0.246 ± 0.0048,0.47 ± 0.021,0.4078 ± 0.0034,0.303 ± 0.015
